The nature of experiment [1]: Viability qHTS for spleen associated tyrosine kinase inhibitor (SYKi) naive MV4-11 cells (AID 1963823). Further: nearly all actives have a fitted effect of over 40% in size. Summed up: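 qHTS, SYK inhibitor-naive MV4-11; 500 cells/well; 72 hr compound exposure, 37 C; CellTiter-Glo added, 10 min RT; luminescence read.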
On the technique in general: Quantitative high-throughput screening tests each substance at several concentrations.

Experiment [2] can be described thus: Viability qHTS for spleen associated tyrosine kinase inhibitor (SYKi) drug resistant MV4-11 cells (AID 1963824). Further: nearly all actives have a fitted effect of over 35% in size. Summed up:
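CellTiter-Glo luminescence, read 10 min after reagent addition, reports viability after a 72 hr compound exposure. Cells are an MV4-11 line made resistant to SYK inhibition, seeded at 500 per well onto compound-containing plates.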

The nature of experiment [3]: Quantitative highthroughput screen to assess conditional lethalithy of NOMO1 cells grown in RPMI1640 with untreated serum (RPMI+s) (AID 1963876). Further: nearly all actives have a fitted effect of over 35% in size.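 On Viability: 100% = DMSO wells and 0% = empty wells without cells.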 Summed up: (§1)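 Each medium arm—HPLM with 10% dialyzed FBS, or RPMI1640 with 5 mM glucose and 10% untreated or dialyzed FBS—was screened against an 11-point, 3-fold compound titration for 48 h at 37 °C, with CellTiter-Glo luminescence as endpoint.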

Experiment [4] is described as follows: Quantitative highthroughput screen to assess conditional lethalithy of NOMO1 cells grown in RPMI1640 with dialyzed fetal bovine serum (RPMI+ds) (AID 1963877). Further: nearly all actives have a fitted effect of over 30% in size.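 On Viability: series mostly up to about 46 µM; 100% = DMSO control wells and 0% = empty wells.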 Summed up:
as §1

A short description of experiment [5]: Quantitative highthroughput screen to assess conditional lethalithy of NOMO1 cells grown in Human Plasma-Like Medium with dialyzed fetal bovine serum (HPLM+ds) (AID 1963878). Further: nearly all actives have a fitted effect of over 35% in size.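 On Viability: 100% = DMSO wells and 0% = empty wells on each plate.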 Summed up:
as §1

Experiment [6] in a line: Quantitative highthroughput screen to assess conditional lethalithy of P12 Ichikawa cells grown in Human Plasma-Like Medium with dialyzed fetal bovine serum (HPLM+ds) (AID 1963879). Further: nearly all actives have a fitted effect of over 35% in size. On Viability: series mostly up to about 46 µM. The settings on record: Potency: viability. Put shortly:
as §1

Experiment [7] is described as follows: Quantitative highthroughput screen to assess conditional lethalithy of P12 Ichikawa cells grown in RPMI1640 with dialyzed fetal bovine serum (RPMI+ds) (AID 1963880). Further: nearly all actives have a fitted effect of over 35% in size.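 On Viability: 100% = DMSO wells and 0% = empty wells on each plate.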 The settings on record: Potency: P12-Ichikawa viability. Summed up:
as §1

A short description of experiment [8]: Quantitative highthroughput screen to assess conditional lethalithy of P12 Ichikawa cells grown in RPMI1640 with untreated serum (RPMI+s) (AID 1963881). Further: nearly all actives have a fitted effect of over 35% in size.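 On Viability: series mostly up to about 46 µM; 100% = DMSO wells and 0% = empty wells without cells.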 The settings on record: Potency: viability. Put shortly: as §1
The nature of experiment [9]: Quantitative highthroughput screen to assess conditional lethalithy of SEM cells grown in Human Plasma-Like Medium with dialyzed fetal bovine serum (HPLM+ds) (AID 1963882). Further: nearly all actives have a fitted effect of over 35% in size. On Viability: series mostly up to about 46 µM. Put shortly: as §1
Experiment [10] can be described thus: Quantitative highthroughput screen to assess conditional lethalithy of SEM cells grown in RPMI1640 with unreated serum (RPMI+s) (AID 1963883). Further: nearly all actives have a fitted effect of over 35% in size.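 On Viability: 100% = DMSO wells and 0% = empty wells without cells.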 Put shortly: as §1
Experiment [11] in a line: Quantitative highthroughput screen to assess conditional lethalithy of SEM cells grown in RPMI1640 with dialyzed fetal bovine serum (RPMI+ds) (AID 1963884). Further: nearly all actives have a fitted effect of over 35% in size.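 On Viability: series mostly up to about 46 µM; 100% = DMSO control wells and 0% = empty wells without cells.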 Put shortly:
as §1

Experiment [12] can be described thus: Cellular viability qHTS for adrenocortical cancer (ACC) cell line SW-13 (AID 1963989). Further: nearly all actives have a fitted effect of over 65% in size.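 On activity (max response): cells grown in serum-free medium with ITS supplement; on the % scale 0 is the no-effect control and ±100 the full control effect.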 The settings on record: SW-13 ACC cells viability, CellTiter-Glo, 48 h; activity (max response): stronger effect = lower value. Summed up: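 Viability was read as CellTiter-Glo luminescence after 48 h compound treatment (up to 46 uM final) of SW-13 cells grown serum-free; titration curves were fit with a four-parameter logistic model to give IC50 and efficacy.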

The nature of experiment [13]: Cellular viability qHTS for adrenocortical cancer (ACC) cell line NCI-H295R (AID 1963990). Further: nearly all actives have a fitted effect of over 60% in size.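 On activity change, negative = viability loss: 0% = DMSO only wells and -100% = full killing with cytotoxic reference compound.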 Put shortly:
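CellTiter-Glo ATP luminescence, read 48 h after compound addition, measured viability of NCI-H295R adrenocortical cells grown serum-free with ITS. Final concentrations spanned up to 46 uM. Data normalized to DMSO and doxorubicin, fitted for IC50 and maximal response.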

Several values for one entry are separate records, joined by “and”; a condition that tells them apart may be missing. Equal values may be shown once. Inconclusive results are not listed. A number with no mark means an inactive call. Activity calls are given as the source filed them. The call rests on the fitted dose curve; in most records, active means well fitted curve in the direction sought with a large enough effect; inconclusive means small, poorly fitted or top-dose-only effect, or another doubt; inactive means no such curve, though single readings can be large; an effect the other way counts as inactive or inconclusive. Square brackets hold non-standard residues; d marks the D form. Peptide text beside a SMILES is read from it. * marks the point of attachment. Nva = CCC[C@H](N)C(=O)O; Cbz = O=C(OCc1ccccc1)*
Potency means the concentration at half of the fitted maximal effect.

For the compound `CC(C)(CO)[C@@H](O)C(=O)NCCC(=O)O`, the Potency entry in experiment [1], in experiment [2], in [3], in experiment [4], in [5] and in experiment [6] was “inactive” throughout. Moreover, the Potency result in experiment [7], in experiment [8], in [9], in experiment [10], in [11] and in [13] was “inactive” in each case. The activity (max response) in experiment [12] is -17.7%.
Consider `NC[C@H](O)c1ccc(O)c(O)c1`, for which the Potency result in experiment [1], in experiment [2], in [3], in experiment [4], in experiment [5] and in experiment [6] was “inactive” each time. Further, the Potency result in experiment [7], in [8], in [9], in experiment [10], in experiment [11] and in experiment [13] was “inactive” in each case. In addition, in experiment [12], the activity (max response) is -12.7% and 7.51%.
Consider `COc1cc(C[C@@H](CO)[C@H](CO)Cc2ccc(O)c(OC)c2)ccc1O`, for which the Potency entry in [1], in experiment [2], in experiment [3], in experiment [4], in experiment [5] and in experiment [6] was “inactive” throughout. Further, the Potency entry in experiment [7], in experiment [8], in experiment [9], in experiment [10], in experiment [11] and in experiment [13] was “inactive” each time. For the same compound, the activity (max response) in experiment [12] is -8.41%.
As for `Cn1cc(CNCC2CCN(c3ncc(C(=O)NO)cn3)CC2)c2ccccc21`, the Potency in experiment [1] was 66.1 nM (active); in [2] it was 16.6 nM (active); in experiment [3], 0.372 µM (active); in experiment [4], 0.332 µM (active); in experiment [5] it was 0.296 µM (active); in [6], 0.264 µM (active). In addition, the Potency in experiment [7] was 0.372 µM (active); in experiment [8], 0.235 µM (active); in [9] it was 0.132 µM (active); in [10] it was 0.148 µM (active); in [11], 0.132 µM (active); in [12] it was 1.26 µM (active). In [13], the Potency was 794 nM (active).
Regarding `CC(C)OC(=O)C(C)(C)Oc1ccc(C(=O)c2ccc(Cl)cc2)cc1`, the Potency result in experiment [1], in experiment [2], in experiment [3], in experiment [4], in experiment [5] and in experiment [6] was “inactive” in each case. Besides, the Potency result in [7], in [8] and in [13] was “inactive” each time. Moreover, the Potency in experiment [10] is 10.5 µM (active).
As for `COc1cc2nc(N3CCN(C(=O)C4CCCO4)CC3)nc(N)c2cc1OC` (stereo not drawn), the Potency result in [1], in experiment [2], in experiment [3], in experiment [4], in experiment [5] and in [6] was “inactive” throughout. For the same compound, the Potency entry in experiment [7] and in experiment [10] was “inactive” in each case. Further, the activity (max response) in [12] was -21%.
For the compound `COc1ccc(-c2nc3ccc(C4=NNC(=O)CC4C)cc3[nH]2)cc1` (stereo not drawn), the Potency in experiment [1] is 18600 nM (active); in experiment [2], 11800 nM (active); in experiment [12], 18.4 µM (active) and 20 µM (active); in experiment [13], 6.51 µM (active) and 14.1 µM (active). The Potency result in experiment [3], in experiment [4], in experiment [5], in experiment [6], in [7] and in experiment [8] was “inactive” each time. Also, the Potency entry in experiment [10] and in experiment [11] was “inactive” each time.
With `CC(C)NCC(O)c1ccc(O)c(O)c1` (stereo not drawn), the Potency result in experiment [1], in [2] and in experiment [13] was “inactive” in each case. Also, the Potency in experiment [3] was 5.9 µM (active); in [4], 7.43 µM (active); in [5], 4.69 µM (active); in experiment [6], 6.62 µM (active); in experiment [7], 9.35 µM (active); in experiment [8] it was 7.43 µM (active). Moreover, the activity (max response) in experiment [12] is 9.6% and -17.4%.
On to `COc1ccc2cccc(CCNC(C)=O)c2c1`, for which the Potency entry in experiment [1], in experiment [2], in [3], in [4], in experiment [5] and in [6] was “inactive” throughout. Besides, the Potency result in experiment [7], in [8] and in experiment [13] was “inactive” in each case. In experiment [12], the activity (max response) is 13%.
Consider `CCCCCN(C)CCC(O)(P(=O)(O)O)P(=O)(O)O`, for which, in [1], the viability (% of control) was 73% [at 4.97 µM]. Further, the viability, % of control in experiment [2] was 78.4% [at 4.97 µM]. Further, the Potency entry in experiment [3], in [4], in experiment [5], in experiment [6], in experiment [7] and in [8] was “inactive” each time. The Potency entry in experiment [11] is “inactive”. Further, the activity (max response) in [12] was -15.6%. For the same compound, the activity change, negative = viability loss in [13] is -3.37% [at 3.81 µM].
`Cc1n[nH]c(C)c1Cc1sc2c(c1C(=O)N1C[C@H](O)CO1)c(=O)n(C)c(=O)n2CC(C)C`: the Potency entry in experiment [1], in experiment [2], in experiment [3], in experiment [4], in experiment [5] and in [6] was “inactive” in each case. Also, the Potency result in experiment [7], in experiment [8] and in experiment [11] was “inactive” each time. Besides, in experiment [12], the activity (max response) is 15%.
As for `CCC[C@@H](C=O)NC(=O)[C@H](CC(C)C)NC(=O)[C@H](CC(C)C)NC(=O)OCc1ccccc1` (Cbz-Leu-Leu-[Nva]-aldehyde), the Potency in [1] was 742 nM (active); in [2] it was 934 nM (active); in experiment [3], 1.32 µM (active); in experiment [4], 2.64 µM (active); in [5], 1.87 µM (active); in experiment [6], 3.32 µM (active). The Potency in [7] is 3.32 µM (active); in experiment [9] it was 2.35 µM (active); in experiment [10] it was 0.526 µM (active); in experiment [11] it was 1.48 µM (active); in [12], 2 µM (active); in [13], 1580 nM (active).
As to `COc1cc(N2CCC(O)CC2)ccc1Nc1cc(Nc2ccccc2S(=O)(=O)C(C)C)c2cc[nH]c2n1`, the Potency is 16.4 µM (active) and 10.5 µM (active) in experiment [1]; 20.6 µM (active) and 14.8 µM (active) in experiment [2]. Besides, the Potency result in experiment [3], in [4], in [5], in experiment [6], in experiment [7] and in experiment [8] was “inactive” in each case. Besides, the Potency result in [13] is “inactive”. Moreover, in experiment [12], the activity (max response) was -1.42%.
`C[N+](C)(C)CC(=O)O`: the Potency entry in experiment [1], in experiment [2], in experiment [3], in experiment [4], in experiment [5] and in experiment [6] was “inactive” in each case. The Potency entry in experiment [7], in experiment [8], in [10], in experiment [11] and in [13] was “inactive” each time. Further, the activity (max response) in [12] was -6.24% and 7.87%.
As for `OCCC#Cc1nc(-c2ccc(F)cc2)c(-c2ccncc2)n1CCCc1ccccc1`, the Potency in experiment [1] is 20600 nM (active); in experiment [2], 10.3 µM (active) and 11.8 µM (active); in [11], 18.7 µM (active). In addition, the Potency result in experiment [3], in [4], in [5], in experiment [6], in [7] and in experiment [9] was “inactive” each time. The Potency entry in [10] is “inactive”.

The record behind these values is PubChem BioAssay (NCATS).
